Vif imaging: blocks HIV Vif function. HEK293T cells, Vif self-association by quenched fluorescence, imaging, 24 h. inhibition, % at 7.49 µM. 340,000 compounds, 0.35% hits; in the data active means inhibition above about 50%, passing the limit was not always enough
ABCB6 inh 2: inhibitors of human ABC transporter ABCB6 | K562-ABCB6 porphyrin accumulation, flow cytometry, 1 h; active compounds read low | fluorescence ratio to DMSO, % at 10 µM | 360,000 compounds, 0.19% hits | AID 602162;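 active means fluorescence ratio to DMSO below 75%, the collection mean minus 3 SD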;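 further: signal is porphyrin accumulated inside mitochondria; lower ratio means ABCB6 inhibition with less porphyrin fluorescence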
Target sequence (Q9NP58 whole entry, looked up): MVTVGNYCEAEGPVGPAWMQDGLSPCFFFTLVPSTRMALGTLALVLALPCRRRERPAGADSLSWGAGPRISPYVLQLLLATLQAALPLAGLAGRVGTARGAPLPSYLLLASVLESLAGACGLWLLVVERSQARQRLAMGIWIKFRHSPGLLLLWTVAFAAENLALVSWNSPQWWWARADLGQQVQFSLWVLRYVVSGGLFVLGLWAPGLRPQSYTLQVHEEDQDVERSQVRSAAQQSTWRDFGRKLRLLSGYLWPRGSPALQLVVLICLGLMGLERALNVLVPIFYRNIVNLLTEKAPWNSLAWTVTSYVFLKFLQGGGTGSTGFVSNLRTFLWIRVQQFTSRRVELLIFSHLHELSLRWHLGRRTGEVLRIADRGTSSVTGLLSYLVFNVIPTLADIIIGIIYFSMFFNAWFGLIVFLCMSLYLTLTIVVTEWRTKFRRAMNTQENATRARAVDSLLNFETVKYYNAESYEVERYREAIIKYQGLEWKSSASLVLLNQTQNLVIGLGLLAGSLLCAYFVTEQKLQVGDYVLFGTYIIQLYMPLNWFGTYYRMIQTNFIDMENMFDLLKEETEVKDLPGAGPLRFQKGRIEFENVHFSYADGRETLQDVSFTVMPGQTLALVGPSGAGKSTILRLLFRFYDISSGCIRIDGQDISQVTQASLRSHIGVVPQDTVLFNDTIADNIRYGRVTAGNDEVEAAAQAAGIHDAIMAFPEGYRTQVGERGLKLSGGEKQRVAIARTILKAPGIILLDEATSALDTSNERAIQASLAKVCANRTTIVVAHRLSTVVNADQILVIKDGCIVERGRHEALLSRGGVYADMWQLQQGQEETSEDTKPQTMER
N-glyco inh: N-linked glycosylation inhibition; D54 ERlucT glycosylation luciferase reporter, 24 h; percent of 100 nM tunicamycin response; reporter increase, % at 12.5 µM; 360,000 compounds, 0.23% hits; AID 588692;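 active means mean luciferase reporter signal, scaled so untreated is 0 and the glycosylation-blocking control 100, at or above a set limit in every replicate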;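 further: luciferase carries N-glycosylation sites so blocking glycosylation raises the light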
RAD54 inh: blocks human RAD54 Holliday junction branch migration. FAM/BHQ fluorescence. 360,000 compounds, 0.14% hits. inhibition, % at 10.4 µM. AID 602329;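 active means mean normalized replicate activity at least 40 and at least half of replicates scoring 40 or more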;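 further: inhibitors cause a drop in the FAM fluorescence signal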
Myeloid diff 2: promotes myeloid progenitor differentiation; 360,000 compounds, 1% hits; calls only at 10 µM; ER-HoxA9 myeloid progenitors, lysozyme-GFP differentiation, flow cytometry;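 active means normalized GFP-positive differentiation at or above the plate's own cutoff, the solvent-only control mean plus 3 SD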;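 further: cells exposed to compound for four days before flow analysis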
Myeloid diff CP1: compounds promoting myeloid differentiation; shares compounds with Myeloid diff 2; ER-HoxA9 myeloid progenitors, GFP/Mac1 double-positive flow; calls only; 2,300 compounds, 2% hits;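 active means share of green or green-and-red cells above 9 and 9% in run 1 or 4 and 3% in run 2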
GFP autofluor: counter-screen for myeloid differentiation promoters: compound fluorescence; shares compounds with Myeloid diff 2; ER-HoxA9 myeloid progenitors, no estrogen, GFP autofluorescence flow cytometry; vehicle wells 0%, positive control 100%; fluorescence response, % (no concentration beside the values); 2,300 compounds, 7.4% hits; AID 651707;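 active means over 5% cells positive for green fluorescent reporter, or over 2% positive for both it and APC stain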
Hits are given with their value; – = inactive; ? = inconclusive; · = no result given; + = active, no number. A selection: hits, their analogues and other compounds. The true share with any hit is near 1.6%.

SMILES | Vif imaging | ABCB6 inh 2 | N-glyco inh | RAD54 inh | Myeloid diff 2 | Myeloid diff CP1 | GFP autofluor
COc1ccc(-n2c(N)c(C(=O)NCc3ccco3)c3nc4ccccc4nc32)c(OC)c1 | – | – | – | – | + | – | –
Cc1ccc(NC(=O)CSc2nnc(CNC(=O)c3ccco3)o2)cc1 | – | – | – | · | – | · | ·
Cn1c(C(=O)N2CCCC(C(=O)NCc3cccs3)C2)cc2sccc21 (stereo unspecified) | – | – | – | · | + | – | –
O=C(NCc1ccncn1)[C@@H]1[C@@H](CO)[C@@H]2Cn3c(cccc3=O)[C@H]1N2CC1CC1 | · | · | · | – | · | · | ·
COC(=O)CNC(=O)COc1ccccc1 | · | – | – | – | + | – | –
CC(C)N(C(=O)[C@H]1C[C@H](CC(=O)NCc2cccc(C(F)(F)F)c2)C(=O)N2CCc3c([nH]c4cc(-c5ccco5)ccc34)[C@]12C)C(C)C | · | – | – | – | ? | – | –
C#CC[N+]1(CC#Cc2cccc(C)c2)CCCCC1 | – | – | – | · | – | – | –
COc1ccccc1CNC(=O)C1CCN(S(=O)(=O)N2CCCCC2)CC1 | – | – | – | – | – | · | ·
CCOC(=O)c1c(C)[nH]c(C(=O)OCC(=O)Nc2cc(C)ccc2OC)c1C | – | – | – | – | – | · | ·
C[C@@H]1CN([C@@H](C)CO)C(=O)c2cc(C#Cc3ccncc3)cnc2O[C@H]1CN(C)C(=O)c1ccccc1F | · | · | · | – | · | · | ·
COc1cc(S(=O)(=O)N2CCC(c3nc4ccccc4s3)CC2)ccc1S(=O)(=O)N1CC(C)CC(C)C1 (stereo unspecified) | – | – | – | – | – | – | –
O=C(NCc1ccccc1)C1=C[C@@H](c2csc3ccccc23)C[C@@H](OCc2ccc(CO)cc2)O1 | – | – | – | – | + | – | –
C=CC[C@H](CC(=O)N(CCO)Cc1ccccc1)C(=O)N[C@@H](COC(=O)[C@@H](CC=C)Cc1ccc(F)cc1)Cc1c[nH]c2ccccc12 | – | – | – | – | – | – | –
O=C(NCCC1CCCCN1S(=O)(=O)c1ccc(F)cc1)C(=O)Nc1ccccc1F (stereo unspecified) | – | – | – | – | – | · | ·
CCC(=S)/C=C1\Sc2ccccc2N1CCCS(=O)(=O)O | – | – | – | – | – | – | –
Cc1ccc(-c2ccc3c(c2)O[C@H](CN(C)Cc2cccnc2)[C@@H](C)CN([C@@H](C)CO)S3(=O)=O)cc1 | · | · | · | – | · | · | ·
O=C1CN(C(=O)COC(=O)CCSc2ccccc2Cl)c2ccccc2N1 | – | – | – | – | + | – | –
O=C(CCNS(=O)(=O)c1ccc2c(c1)CCC(=O)N2)NCc1ccc2c(c1)OCO2 | – | – | – | – | – | – | –
C[C@@H]1CN([C@@H](C)CO)S(=O)(=O)c2ccc(C3=CCCC3)cc2O[C@@H]1CN(C)C | · | · | · | – | · | · | ·
CCCC(=O)Nc1ccc(NC(=O)c2cccc(OC)c2)nc1 | · | – | – | – | – | · | ·
Cc1cc(C(=O)Nc2cccc3c2O[C@H](CN(C)C(=O)NC2CCCCC2)[C@@H](C)CN([C@H](C)CO)C3=O)n(C)n1 | · | · | · | – | · | · | ·
O=C(N[C@@H]1CC[C@H](CCNC(=O)C2CC2)O[C@H]1CO)c1ccncc1 | · | · | · | – | · | · | ·
O=C(c1ccccn1)N1C[C@@H]2[C@H](c3ccccc31)[C@@H](CO)N2C(=O)Nc1ccccc1F | · | · | · | – | · | · | ·
CCN1CCc2c(sc(NC(=O)c3ccc(S(=O)(=O)N(CC)c4ccccc4)cc3)c2C(N)=O)C1 | – | – | – | – | + | – | 15.0
CC(=O)Nc1cc(C(=O)OC(C(=O)c2ccccc2)c2ccccc2)ccc1C (stereo unspecified) | – | – | – | – | – | · | ·
SMILES | Vif imaging | ABCB6 inh 2 | N-glyco inh | RAD54 inh | Myeloid diff 2 | Myeloid diff CP1 | GFP autofluor
CCOC(=O)c1c(C)n(-c2ccc(C)cc2)c2ccc(O)c(CN(C)C)c12 | – | – | – | – | – | · | ·
O=C(C[C@H]1C=C[C@@H](NS(=O)(=O)c2ccc(F)cc2)[C@H](CO)O1)NCCN1CCCCC1 | · | · | · | – | · | · | ·
O=C(Nc1cccc(-c2cnc3ccccc3n2)c1)c1ccco1 | – | – | – | · | – | · | ·
Cc1cccc(-n2c(C)cc(C=C3C(=O)c4ccccc4C3=O)c2C)c1 | – | – | – | – | – | – | –
CC(C)c1ccc(NC(=O)C2Cc3c(-c4cccc(F)c4)ccnc3O2)cc1 (stereo unspecified) | – | – | – | – | – | · | ·
CN(C)c1ccc(S(=O)(=O)NCC(=O)N2CCN(c3ccccc3)CC2)cc1[N+](=O)[O-] | – | – | – | – | + | – | –
CC(C)N(C(=O)[C@H]1C[C@H](CC(=O)NCCC2=CCCCC2)C(=O)N2CCc3c([nH]c4cc(-c5ccco5)ccc34)[C@]12C)C(C)C | · | – | – | – | – | – | –
CCCS(=O)(=O)NC(=O)C1(C)CCCN(C(=O)c2cc(C)nn2C(C)(C)C)C1 (stereo unspecified) | – | – | – | – | – | – | –
COc1ccc(-c2cn(CC[C@H]3CC[C@@H](NC(=O)NC(C)C)[C@H](CO)O3)nn2)cc1 | · | · | · | – | · | · | ·
O=C(Nc1ncccc1O)c1cccc(S(=O)(=O)N2CCN(c3ccc(F)cc3)CC2)c1 | – | – | – | – | – | · | ·
CCOC(=O)c1ccc(N=c2sc(C(=O)OC)cc(=O)n2C2CC2)cc1 | – | – | – | – | – | – | –
c1csc(-c2noc(COc3ccc4c(c3)CCCC4)n2)c1 | – | – | – | – | – | – | –
CCC(C)/C(C)=N/NC(=O)c1ccc(CSc2nc3ccccc3s2)cc1 (stereo unspecified) | – | – | – | – | – | – | 6.1
CCCCNC(=O)c1c(O)c2cccc3c2n(c1=O)CCC3 | – | – | – | – | – | · | ·
O=C(Nc1cccc2ccccc12)/C(=C\c1cccc([N+](=O)[O-])c1)NC(=O)c1cccs1 | – | – | – | – | + | – | –
CC(OC(=O)c1ccccc1C(=O)N(C)c1ccccc1)C(=O)Nc1ccc(C(N)=O)cc1 (stereo unspecified) | – | – | – | – | – | · | ·
CC(=O)N1CCN(S(=O)(=O)c2cccc(C(=O)Nc3ccccc3N3CCCCC3)c2)CC1 | – | – | – | – | – | · | ·
CCN1CCc2c(sc(NC(=S)NC(=O)c3ccco3)c2C(N)=O)C1 | – | – | – | – | – | – | –
COc1ccc(CN(C)C[C@H]2OCCCC[C@H](C)Oc3ccc(NS(=O)(=O)c4cccs4)cc3C(=O)N([C@H](C)CO)C[C@H]2C)cc1 | · | · | · | – | · | · | ·
CC(C(=O)N1CCc2ccccc21)N1CCN(c2cccc(C(F)(F)F)c2)CC1 (stereo unspecified) | – | – | – | – | + | – | –
CCN(CC)CCNc1ncnc2c1sc1nc(N3CCCC3)c3c(c12)CC(C)(C)OC3 | – | – | – | · | – | · | ·
C[C@@H]1CN([C@H](C)CO)C(=O)c2cc(NC(=O)CCCN(C)C)ccc2O[C@H]1CN(C)C(=O)Nc1ccccc1 | · | · | · | – | · | · | ·
O=C(CN1C(=O)c2ccccc2C1=O)c1ccccc1 | – | – | – | – | – | · | ·
CC(C)NC(=O)N[C@H]1CC[C@H](CCNC(=O)C2CCCC2)O[C@H]1CO | · | · | · | – | · | · | ·
CC(Oc1ccc(Br)cc1)C(=O)Nc1nc(-c2ccccn2)cs1 (stereo unspecified) | – | – | – | – | + | – | –
CN(C)CCNc1ccc2nnn3c4ccc(O)cc4c(=O)c1c23 | – | – | ? | · | ? | · | ·
